# Laboratory results published in article PMC7862700, “An all-to-all approach to the identification of sequence-specific readers for epigenetic DNA modifications on cytosine”.
# How the values were obtained:
# Test in all cases: DAPPL (digital affinity profiling via proximity ligation, sequencing); 10 mM Tris-HCl pH 7.5, 50 mM NaCl, 1 mM DTT, 4% glycerol, room temperature, 30 min; GST-TFs on glutathione beads, 16-mer random dsDNA library, 0.1% formaldehyde crosslink after washing; high values mean tight binding
# FLI1 = target: T1, FLI1 (Homo sapiens, UniProt Q01543 1-452); details: protein: recombinant; tags: N-terminal GST; dsDNA, one strand shown
# T1 sequence: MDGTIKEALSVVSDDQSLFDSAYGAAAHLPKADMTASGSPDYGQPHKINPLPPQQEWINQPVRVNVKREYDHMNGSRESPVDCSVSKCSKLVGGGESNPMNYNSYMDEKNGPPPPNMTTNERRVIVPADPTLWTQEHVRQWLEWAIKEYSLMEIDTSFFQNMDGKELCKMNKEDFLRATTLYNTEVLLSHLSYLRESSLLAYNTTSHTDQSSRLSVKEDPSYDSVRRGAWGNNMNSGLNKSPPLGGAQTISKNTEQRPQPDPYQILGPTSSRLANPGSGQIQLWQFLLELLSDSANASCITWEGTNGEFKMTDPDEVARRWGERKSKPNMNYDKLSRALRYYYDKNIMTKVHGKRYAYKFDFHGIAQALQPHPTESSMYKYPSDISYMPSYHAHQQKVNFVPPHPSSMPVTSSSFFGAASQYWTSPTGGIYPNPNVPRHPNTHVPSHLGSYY
# Procedure, shortened: (§1)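 Pools of DNA-barcoded human transcription factors, expressed in yeast as GST fusions on glutathione beads and combined with a tag-only sample, were incubated with 200 nmole of a 16-mer random double-stranded DNA library. Incubation took 30 min at room temperature in Tris/NaCl/DTT/glycerol buffer and was followed by washing, 0.1% formaldehyde crosslinking, proximity ligation (BsaI/T4 ligase, 1 h, 37 °C), PCR amplification and sequencing on an Illumina NextSeq500. Binding signal is the ratio of a hexamer's read frequency for a factor to its frequency for the tag-only sample.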
# ELK1 = target: T2, ELK1 (Homo sapiens, UniProt P19419 1-428); details: protein: recombinant; tags: N-terminal GST; dsDNA, one strand shown
# T2 sequence: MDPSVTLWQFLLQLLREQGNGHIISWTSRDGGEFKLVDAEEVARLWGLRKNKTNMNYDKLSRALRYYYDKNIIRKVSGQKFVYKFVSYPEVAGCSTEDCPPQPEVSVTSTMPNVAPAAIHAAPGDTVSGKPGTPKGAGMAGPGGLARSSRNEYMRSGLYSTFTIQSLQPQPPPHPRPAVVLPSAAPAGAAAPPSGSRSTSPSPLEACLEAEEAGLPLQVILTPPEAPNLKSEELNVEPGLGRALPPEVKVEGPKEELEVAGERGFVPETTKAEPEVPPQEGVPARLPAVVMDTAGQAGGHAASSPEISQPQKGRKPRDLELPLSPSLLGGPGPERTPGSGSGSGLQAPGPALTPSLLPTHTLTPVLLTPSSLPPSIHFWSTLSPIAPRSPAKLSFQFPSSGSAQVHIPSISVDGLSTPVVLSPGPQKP
# Procedure, shortened: as §1
# GABPA = target: T3, GABPA (Homo sapiens, UniProt Q06546 1-454); details: protein: recombinant; tags: N-terminal GST; dsDNA, one strand shown
# T3 sequence: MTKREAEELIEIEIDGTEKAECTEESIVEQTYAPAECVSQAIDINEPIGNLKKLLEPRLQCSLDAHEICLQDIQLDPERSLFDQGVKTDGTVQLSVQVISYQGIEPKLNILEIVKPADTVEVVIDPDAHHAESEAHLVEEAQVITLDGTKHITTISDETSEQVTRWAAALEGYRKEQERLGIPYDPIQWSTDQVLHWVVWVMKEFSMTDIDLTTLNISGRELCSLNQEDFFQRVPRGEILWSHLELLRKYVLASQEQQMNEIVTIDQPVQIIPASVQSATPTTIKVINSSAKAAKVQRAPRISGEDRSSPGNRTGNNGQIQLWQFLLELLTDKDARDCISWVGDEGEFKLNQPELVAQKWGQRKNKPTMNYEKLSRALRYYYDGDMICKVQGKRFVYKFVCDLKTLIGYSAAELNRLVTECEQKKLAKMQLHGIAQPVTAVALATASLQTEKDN
# Procedure, shortened: as §1
# ERG = target: T4, ERG (Homo sapiens, UniProt P11308 1-479); details: protein: recombinant; tags: N-terminal GST; dsDNA, one strand shown
# T4 sequence: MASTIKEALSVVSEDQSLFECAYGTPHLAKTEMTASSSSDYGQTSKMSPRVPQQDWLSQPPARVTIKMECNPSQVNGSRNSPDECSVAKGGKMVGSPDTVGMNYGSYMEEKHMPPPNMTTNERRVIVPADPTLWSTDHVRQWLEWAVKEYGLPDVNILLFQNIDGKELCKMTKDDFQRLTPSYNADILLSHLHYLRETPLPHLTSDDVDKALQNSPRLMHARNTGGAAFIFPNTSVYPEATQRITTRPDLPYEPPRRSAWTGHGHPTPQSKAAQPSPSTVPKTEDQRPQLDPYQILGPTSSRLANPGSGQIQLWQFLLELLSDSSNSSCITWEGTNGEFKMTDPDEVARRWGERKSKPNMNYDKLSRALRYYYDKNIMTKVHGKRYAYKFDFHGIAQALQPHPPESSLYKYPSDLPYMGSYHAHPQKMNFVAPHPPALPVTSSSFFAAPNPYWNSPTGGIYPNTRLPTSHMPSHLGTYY
# Procedure, shortened: as §1
# ELF1 = ELF1 (Homo sapiens, UniProt P32519 1-619); details: protein: recombinant; tags: N-terminal GST; dsDNA, one strand shown
# Sequence of ELF1 (P32519 whole entry): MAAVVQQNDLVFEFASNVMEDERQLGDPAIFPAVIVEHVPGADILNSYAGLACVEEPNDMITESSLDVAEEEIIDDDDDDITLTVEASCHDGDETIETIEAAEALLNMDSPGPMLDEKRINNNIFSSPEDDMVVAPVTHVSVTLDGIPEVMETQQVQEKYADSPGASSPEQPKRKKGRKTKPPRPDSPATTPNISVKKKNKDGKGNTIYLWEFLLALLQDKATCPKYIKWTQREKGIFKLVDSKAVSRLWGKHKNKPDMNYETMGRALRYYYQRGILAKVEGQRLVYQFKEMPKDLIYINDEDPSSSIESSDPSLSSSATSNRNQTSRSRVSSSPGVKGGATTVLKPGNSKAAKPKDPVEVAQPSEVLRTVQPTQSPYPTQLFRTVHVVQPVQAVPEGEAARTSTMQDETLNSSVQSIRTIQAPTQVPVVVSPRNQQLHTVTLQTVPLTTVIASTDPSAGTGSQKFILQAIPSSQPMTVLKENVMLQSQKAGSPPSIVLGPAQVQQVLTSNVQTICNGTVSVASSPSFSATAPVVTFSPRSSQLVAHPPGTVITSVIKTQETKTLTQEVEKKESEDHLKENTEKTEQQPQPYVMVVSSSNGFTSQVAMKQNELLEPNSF
# Procedure, shortened: as §1
# SPI1 = SPI1 (Homo sapiens, UniProt P17947 1-270); details: protein: recombinant; tags: N-terminal GST; dsDNA, one strand shown
# Procedure, shortened: as §1
# SPIB = SPIB (Homo sapiens, UniProt Q01892 1-262); details: protein: recombinant; tags: N-terminal GST; dsDNA, one strand shown
# Sequence of SPIB (Q01892 whole entry): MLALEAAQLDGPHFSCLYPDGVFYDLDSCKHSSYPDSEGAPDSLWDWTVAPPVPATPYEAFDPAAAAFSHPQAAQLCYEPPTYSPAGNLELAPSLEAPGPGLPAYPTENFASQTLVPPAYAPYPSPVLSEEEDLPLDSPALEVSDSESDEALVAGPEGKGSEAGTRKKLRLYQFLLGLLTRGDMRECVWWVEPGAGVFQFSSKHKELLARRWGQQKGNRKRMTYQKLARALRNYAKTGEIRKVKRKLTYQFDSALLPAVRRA
# Procedure, shortened: as §1
# FEV = target: T5, FEV (Homo sapiens, UniProt Q99581 1-238); details: protein: recombinant; tags: N-terminal GST; dsDNA, one strand shown
# T5 sequence: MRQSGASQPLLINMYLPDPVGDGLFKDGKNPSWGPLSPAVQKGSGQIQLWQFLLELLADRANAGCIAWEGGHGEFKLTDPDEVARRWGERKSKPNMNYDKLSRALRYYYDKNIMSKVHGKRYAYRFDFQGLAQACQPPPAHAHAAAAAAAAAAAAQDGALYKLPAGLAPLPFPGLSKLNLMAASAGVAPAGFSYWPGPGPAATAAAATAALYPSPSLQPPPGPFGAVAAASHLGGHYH
# Procedure, shortened: as §1
# ETV5 = ETV5 (Homo sapiens, UniProt P41161 1-510); details: protein: recombinant; tags: N-terminal GST; dsDNA, one strand shown
# Sequence of ETV5 (P41161 whole entry): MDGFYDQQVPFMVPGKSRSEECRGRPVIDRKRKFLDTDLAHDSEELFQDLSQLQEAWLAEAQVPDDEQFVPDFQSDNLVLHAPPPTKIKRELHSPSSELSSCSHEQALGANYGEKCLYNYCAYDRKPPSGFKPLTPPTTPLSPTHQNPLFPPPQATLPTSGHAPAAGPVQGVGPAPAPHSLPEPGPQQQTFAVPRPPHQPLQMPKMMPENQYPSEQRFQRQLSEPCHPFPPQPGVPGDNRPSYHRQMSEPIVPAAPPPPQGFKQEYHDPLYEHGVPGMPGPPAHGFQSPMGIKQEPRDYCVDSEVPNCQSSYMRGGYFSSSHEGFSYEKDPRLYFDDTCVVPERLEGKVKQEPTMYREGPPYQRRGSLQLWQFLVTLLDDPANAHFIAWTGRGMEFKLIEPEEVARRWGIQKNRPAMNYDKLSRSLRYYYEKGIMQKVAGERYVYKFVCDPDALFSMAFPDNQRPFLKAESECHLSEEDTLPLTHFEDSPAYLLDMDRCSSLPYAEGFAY
# Procedure, shortened: as §1
# HSF1 = HSF1 (Homo sapiens, UniProt Q00613 1-529); details: protein: recombinant; tags: N-terminal GST; chain copies: 3; dsDNA, one strand shown
# Sequence of HSF1 (Q00613 whole entry): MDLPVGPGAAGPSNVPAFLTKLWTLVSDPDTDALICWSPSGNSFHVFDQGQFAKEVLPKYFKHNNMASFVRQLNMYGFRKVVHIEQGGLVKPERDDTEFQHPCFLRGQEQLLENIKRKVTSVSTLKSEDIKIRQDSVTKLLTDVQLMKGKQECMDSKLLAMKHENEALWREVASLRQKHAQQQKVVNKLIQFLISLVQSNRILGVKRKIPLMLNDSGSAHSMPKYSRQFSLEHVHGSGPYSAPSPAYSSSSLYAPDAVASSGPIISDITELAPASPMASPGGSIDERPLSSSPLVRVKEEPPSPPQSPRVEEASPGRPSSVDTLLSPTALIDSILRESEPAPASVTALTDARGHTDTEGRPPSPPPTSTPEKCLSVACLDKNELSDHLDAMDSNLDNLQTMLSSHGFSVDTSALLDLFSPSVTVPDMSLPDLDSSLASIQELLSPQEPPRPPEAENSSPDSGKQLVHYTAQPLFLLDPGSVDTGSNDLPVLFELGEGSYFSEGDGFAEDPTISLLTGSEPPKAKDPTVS
# Procedure, shortened: as §1
# SPIC = target: T6, SPIC (Homo sapiens, UniProt Q8N5J4 1-248); details: protein: recombinant; tags: N-terminal GST; dsDNA, one strand shown
# T6 sequence: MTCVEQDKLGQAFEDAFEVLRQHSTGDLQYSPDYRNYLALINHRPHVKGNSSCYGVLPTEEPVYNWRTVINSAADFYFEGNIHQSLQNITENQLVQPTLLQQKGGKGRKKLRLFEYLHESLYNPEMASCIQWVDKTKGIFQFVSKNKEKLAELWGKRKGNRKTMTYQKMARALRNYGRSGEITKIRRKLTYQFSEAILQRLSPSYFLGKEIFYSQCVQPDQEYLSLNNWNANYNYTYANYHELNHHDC
# Procedure, shortened: as §1
# ELF4 = ELF4 (Homo sapiens, UniProt Q99607 1-663); details: protein: recombinant; tags: N-terminal GST; dsDNA, one strand shown
# Sequence of ELF4 (Q99607 whole entry): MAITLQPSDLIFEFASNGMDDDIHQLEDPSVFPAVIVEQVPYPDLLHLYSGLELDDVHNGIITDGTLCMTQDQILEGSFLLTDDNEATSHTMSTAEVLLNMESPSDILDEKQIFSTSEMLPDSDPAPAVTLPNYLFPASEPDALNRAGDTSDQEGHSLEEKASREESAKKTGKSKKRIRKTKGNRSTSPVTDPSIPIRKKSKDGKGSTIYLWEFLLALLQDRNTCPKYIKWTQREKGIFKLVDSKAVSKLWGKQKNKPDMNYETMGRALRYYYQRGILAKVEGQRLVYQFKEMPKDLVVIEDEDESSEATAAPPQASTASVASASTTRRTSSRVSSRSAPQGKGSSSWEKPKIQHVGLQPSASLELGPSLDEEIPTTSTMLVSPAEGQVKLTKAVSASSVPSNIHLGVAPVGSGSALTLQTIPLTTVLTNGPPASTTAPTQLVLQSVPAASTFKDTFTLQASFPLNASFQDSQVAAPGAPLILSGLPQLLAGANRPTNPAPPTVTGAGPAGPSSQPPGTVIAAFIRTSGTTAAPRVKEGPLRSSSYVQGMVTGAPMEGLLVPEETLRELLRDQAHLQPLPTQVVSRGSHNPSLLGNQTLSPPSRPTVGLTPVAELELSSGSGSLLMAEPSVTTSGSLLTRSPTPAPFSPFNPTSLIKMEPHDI
# Procedure, shortened: as §1
# ELK4 = target: T7, ELK4 (Homo sapiens, UniProt P28324-2 1-405); details: protein: recombinant; tags: N-terminal GST; dsDNA, one strand shown
# T7 sequence: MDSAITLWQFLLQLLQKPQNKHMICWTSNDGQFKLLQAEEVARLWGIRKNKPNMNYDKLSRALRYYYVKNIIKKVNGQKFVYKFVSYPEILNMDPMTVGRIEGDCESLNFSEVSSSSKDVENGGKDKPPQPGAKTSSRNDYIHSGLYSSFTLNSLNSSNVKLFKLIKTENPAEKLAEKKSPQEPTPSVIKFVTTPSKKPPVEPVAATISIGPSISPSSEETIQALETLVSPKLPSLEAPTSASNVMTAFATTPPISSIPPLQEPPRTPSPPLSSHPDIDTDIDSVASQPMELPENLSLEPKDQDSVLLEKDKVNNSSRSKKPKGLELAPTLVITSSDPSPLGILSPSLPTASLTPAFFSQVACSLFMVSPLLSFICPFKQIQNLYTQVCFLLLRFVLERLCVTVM
# Procedure, shortened: as §1
# ETV2 = target: T8, ETV2 (Homo sapiens, UniProt O00321 1-342); details: protein: recombinant; tags: N-terminal GST; dsDNA, one strand shown
# T8 sequence: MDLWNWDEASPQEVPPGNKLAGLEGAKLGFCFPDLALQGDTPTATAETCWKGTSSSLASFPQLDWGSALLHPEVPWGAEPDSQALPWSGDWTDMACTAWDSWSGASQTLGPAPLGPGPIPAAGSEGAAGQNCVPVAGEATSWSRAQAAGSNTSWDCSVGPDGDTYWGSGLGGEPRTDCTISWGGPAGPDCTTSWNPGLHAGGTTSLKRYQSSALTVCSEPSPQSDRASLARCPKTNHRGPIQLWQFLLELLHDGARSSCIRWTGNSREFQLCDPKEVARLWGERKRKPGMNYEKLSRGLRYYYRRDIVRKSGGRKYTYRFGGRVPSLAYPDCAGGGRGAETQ
# Procedure, shortened: as §1
# ELF3 = target: T9, ELF3 (Homo sapiens, UniProt P78545 1-371); details: protein: recombinant; tags: N-terminal GST; dsDNA, one strand shown
# T9 sequence: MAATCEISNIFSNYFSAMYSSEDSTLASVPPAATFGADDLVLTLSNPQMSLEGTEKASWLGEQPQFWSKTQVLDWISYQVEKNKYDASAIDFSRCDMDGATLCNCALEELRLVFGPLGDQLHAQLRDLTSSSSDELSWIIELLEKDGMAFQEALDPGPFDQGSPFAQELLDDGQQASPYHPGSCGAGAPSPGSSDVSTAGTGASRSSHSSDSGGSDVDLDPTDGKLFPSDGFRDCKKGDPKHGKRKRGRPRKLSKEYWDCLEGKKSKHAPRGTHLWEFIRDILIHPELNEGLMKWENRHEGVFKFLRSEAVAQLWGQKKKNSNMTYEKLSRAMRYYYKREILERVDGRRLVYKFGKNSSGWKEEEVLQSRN
# Procedure, shortened: as §1
# CRX = CRX (Homo sapiens, UniProt O43186 1-299); details: protein: recombinant; tags: N-terminal GST; dsDNA, one strand shown
# Sequence of CRX (O43186 whole entry): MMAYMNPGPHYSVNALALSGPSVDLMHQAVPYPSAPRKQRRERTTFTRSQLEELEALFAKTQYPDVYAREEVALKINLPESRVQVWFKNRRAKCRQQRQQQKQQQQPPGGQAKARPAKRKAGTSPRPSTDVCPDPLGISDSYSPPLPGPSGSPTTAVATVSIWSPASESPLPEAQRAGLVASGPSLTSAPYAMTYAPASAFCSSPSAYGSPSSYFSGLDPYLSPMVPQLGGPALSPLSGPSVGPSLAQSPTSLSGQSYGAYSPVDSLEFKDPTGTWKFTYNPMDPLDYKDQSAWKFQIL
# Procedure, shortened: as §1
# ETV1 = ETV1 (Homo sapiens, UniProt P50549 1-477); details: protein: recombinant; tags: N-terminal GST; dsDNA, one strand shown
# Sequence of ETV1 (P50549 whole entry): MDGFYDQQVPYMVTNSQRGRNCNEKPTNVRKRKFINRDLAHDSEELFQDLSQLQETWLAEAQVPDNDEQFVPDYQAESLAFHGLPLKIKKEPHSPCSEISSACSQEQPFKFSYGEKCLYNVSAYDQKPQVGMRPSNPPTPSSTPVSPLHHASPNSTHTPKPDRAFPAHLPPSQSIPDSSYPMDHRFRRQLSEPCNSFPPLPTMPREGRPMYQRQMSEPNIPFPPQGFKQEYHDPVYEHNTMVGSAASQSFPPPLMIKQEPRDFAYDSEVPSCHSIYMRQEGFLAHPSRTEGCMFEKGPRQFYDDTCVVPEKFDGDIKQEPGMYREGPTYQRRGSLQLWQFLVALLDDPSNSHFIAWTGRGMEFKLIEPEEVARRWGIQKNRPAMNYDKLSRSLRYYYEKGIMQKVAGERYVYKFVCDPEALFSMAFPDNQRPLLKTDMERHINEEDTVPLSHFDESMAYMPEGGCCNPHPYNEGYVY
# Procedure, shortened: as §1
sequence,measurement,setting,value
TTCGGC,binding signal,FLI1,"1.03 fold enrichment (6-mer frequency, TF over GST control)"
same,binding signal,ELK1,"1.14 fold enrichment (6-mer frequency, TF over GST control)"
same,binding signal,GABPA,"1.22 fold enrichment (6-mer frequency, TF over GST control)"
same,binding signal,ERG,"1.08 fold enrichment (6-mer frequency, TF over GST control)"
same,binding signal,ELF1,"1 fold enrichment (6-mer frequency, TF over GST control)"
same,binding signal,SPI1,"1.04 fold enrichment (6-mer frequency, TF over GST control)"
same,binding signal,SPIB,"1.02 fold enrichment (6-mer frequency, TF over GST control)"
same,binding signal,FEV,"1 fold enrichment (6-mer frequency, TF over GST control)"
same,binding signal,ETV5,"1.02 fold enrichment (6-mer frequency, TF over GST control)"
same,binding signal,HSF1,"1.05 fold enrichment (6-mer frequency, TF over GST control)"
same,binding signal,SPIC,"1.1 fold enrichment (6-mer frequency, TF over GST control)"
same,binding signal,ELF4,"1.19 fold enrichment (6-mer frequency, TF over GST control)"
same,binding signal,ELK4,"1.07 fold enrichment (6-mer frequency, TF over GST control)"
same,binding signal,ETV2,"1.22 fold enrichment (6-mer frequency, TF over GST control)"
same,binding signal,ELF3,"1.07 fold enrichment (6-mer frequency, TF over GST control)"
same,binding signal,CRX,"1.1 fold enrichment (6-mer frequency, TF over GST control)"
same,binding signal,ETV1,"1.14 fold enrichment (6-mer frequency, TF over GST control)"
